Results on 40 molecules are retold here after PubChem BioAssay (NCI).

This is part of a sample that, as a whole, favours compounds with a hit. Of some 83,000 tested, about 20% had one in any assay.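 A percent growth of 40 corresponds to 60% growth inhibition; 0 means no net growth; -100 means all cells died. Active threshold: below 10.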 Active and inactive are the calls of the source.

In the assay the test system is OVCAR-3 ovarian. Kind of assay: NCI-60 one-dose screen, 48 h (100 = growth as untreated, 0 = no growth, -100 = all killed). Particulars: 10 µM unless noted. On the procedure: Growth inhibition of the OVCAR-3 human tumor cell line is measured as a screen for anti-cancer activity. Cells are grown in 96 well plates and exposed to the test compound for 48 hours. Compounds are tested at a single concentration, which is 10^-5 M for most compounds. The reported endpoint is percent growth (GI% or GIPRCNT), where numbers from 0 - 100% represent growth inhibition, and numbers from -100% - 0 represent cell death. For example, a value of 40 represents 60% growth inhibition. A value of 0 means no net growth occurred over the course of the experiment. A value of -40 indicates 40% of cells at the beginning of the experiment died by the end of the experiment. A value of -100 means all cells are dead at the end of the experiment.
NCI-60 Human Tumor Cell Lines Screen was performed using the standard one-dose NCI protocol, which is described in more detail at https://dtp.cancer.gov/discovery_development/nci-60/default.htm.
Compounds with GIPRCNT values below 10 were considered active. Activity score was based on GIPRCNT using the following formula: […]
Score is 0 for GIPRCNT values of 100 or above, 50 for GIPRCNT values of 0, and 100 for GIPRCNT values of -100.
For `FC(F)(F)c1cc(-c2nnc3n2N=C(Cl)CS3)cc(C(F)(F)F)c1`, the growth is 116% (inactive). As for `Fc1ccc(-c2nc(-c3ccc(-c4nc5ccc(F)cc5[nH]4)cc3)no2)cc1`, the figure is 94.3% (inactive); as for `Nc1c(C(=O)Nc2cccc(Cl)c2)sc2nc3c(cc12)C(=O)CCC3`, 10.3% (inactive); as for `CCN(CC)CC(=O)Nc1c(C)cc(C(=O)NN)cc1C`, 100% (inactive). On to `COc1ccc2[nH]cc(C3(c4c[nH]c5ccc(OC)cc45)C(=O)Nc4ccc(F)cc43)c2c1`, for which the growth is 86.6% (inactive). As for `O=C(Nc1ccccc1)c1cc2ccccc2s1`, the figure is 105% (inactive). As for `COc1cc(/C=N/NC(=O)Cn2c(-c3ccc(C)o3)nc3ccccc32)ccc1OCc1ccccc1`, the figure is 82% (inactive). Next, `CCOC(=O)c1ccc2c(c1)[n+](=O)c(C(=O)c1ccc3ccccc3c1)c(C(F)(F)F)n2[O-]`: -99.6% (active); `Cc1ccccc1C1CC(=O)c2ccccc2C1C` (stereo not given): 116% (inactive); `Cc1ccc(C)c2c1SC1=NNC(Oc3ccc(Cl)cc3)=C(C#N)C(=N)N12`: 110% (inactive).

For `COc1ccc(/C(C)=N/NC(=O)CSc2nc3ccccc3c(=O)n2CCc2ccc(S(N)(=O)=O)cc2)cc1`, the growth is 16.6% (inactive). As for `CSC1=N/C(=C\c2cccc(OCc3ccc(Cl)cc3)c2)C(=O)N1`, the figure is 84.2% (inactive); as for `COc1cc(C2CC(c3ccccc3)=NN2C=O)ccc1Oc1ccnc2cc(Cl)ccc12` (stereo not given), 69.9% (inactive).

Consider `O=C(NNC(=O)c1cccc(Cl)c1)c1ccccc1`, for which the growth is 115% (inactive). As for `C=C1C[C@@]2(C)C(CC[C@]3(C)C2CC=C2C4CC(C)(C)C[C@@H](OC(=O)/C(C)=C\C)[C@]4(C(=O)O)CC[C@]23C)C(C)(C)C1=O` (stereo not given in full), the figure is -16.8% (active). Consider `CC(=O)C1CCC2C3CC(C)=C4CC(O)CCC4(C)C3CCC12C` (stereo not given), for which the growth is 113% (inactive).

Consider `Nc1ccc(C2=NNC(=O)Cc3cc4c(cc32)OCCO4)cc1Cl`, for which the growth is -14.1% (active). For the molecule `COc1cccc(-c2nc3sccn3c2-c2ccnc(NCCN3CCCN(C)S3(=O)=O)n2)c1`, the growth was 91.2% (inactive). As for `CC(=O)c1ccc(Br)c([N+](=O)[O-])c1`, the figure is 124% (inactive). Next, `CNC1=C([N+](=O)[O-])C(c2ccccc2O)C(C#N)=C(c2cccs2)O1` (stereo not given): 92% (inactive). Turning to `Cc1ccsc1C(=O)CC(=O)C(F)(F)C(F)(F)C(F)(F)F`, the growth was 110% (inactive).

As to `COc1cc(C)c(Cl)cc1C1=NN(c2ccc(S(N)(=O)=O)cc2)C(/C=C/c2ccccc2)C1` (stereo not given), the growth was 51.7% (inactive).

For the molecule `Cc1ccc(OC2=C(C#N)C(=N)N3C(=NN2)Sc2c(C)ccc(C)c23)cc1`, the growth was 117% (inactive).

On to `CCCCCCCC/C=C\CCCCCCCC(=O)OCCCCCC`, for which the growth is 113% (inactive).

As for `COC1(OC)C2(Cl)CCC1(Cl)C(Cl)=C2Cl`, the growth is 112% (inactive). Next, `O/N=C/c1ccncc1`: 113% (inactive); `COc1ccc2c(c1)sc1nc(-c3ccccc3)c(-c3cccc4ccccc34)n12`: -50.3% (active).

`CCOC(=O)c1ccc(NC(=O)CSC(N)=O)cc1`: the growth is 109% (inactive). Turning to `CCN(CC)CCCC(C)Nc1ccnc2ccc(Oc3ccccc3)cc12` (stereo not given), the growth was 76.8% (inactive). As for `COc1cccc(-c2cc(-c3cccs3)c(C#N)c(=O)[nH]2)c1`, the figure is 109% (inactive). As for `CC(C)c1nc2ccccc2n1CC(=O)N/N=C/c1cccc(O)c1`, the figure is 109% (inactive); as for `C[Si](C)(C)C(c1ccccc1)c1ccccc1`, 113% (inactive); as for `O=C(O)c1ccccc1Oc1cc(-c2ccco2)nc(OCCN2CCOCC2)n1`, 126% (inactive). For `NS(=O)(=O)c1ccc(CCn2c(SCC(=O)N/N=C/c3cccnc3)nc3ccccc3c2=O)cc1`, the growth was 84.7% (inactive).

`CS(=O)(=O)c1ccc(C(=O)N/N=C/c2ccccc2O)cc1`: the growth was 22.8% (inactive). Next, `COc1ccc(NC(=O)c2sc3c(=O)[nH]c(C(F)(F)F)nc3c2C)cc1`: 112% (inactive). As for `CC1(C)CC(=O)c2cc3c(N)c(C(=O)Nc4ccc(Cl)cc4)sc3nc2C1`, the growth was 111% (inactive). As for `NC(N)=NC1CCCCC1`, the figure is -50.3% (active); as for `C=C(c1ccc(C(=O)NCCCn2ccnc2)cc1)c1cc2c(cc1C)C(C)(C)CCC2(C)C`, 25.7% (inactive).

On to `COc1ccc2[nH]cc(C3(c4c[nH]c5ccc(OC)cc45)C(=O)Nc4ccc(Cl)cc43)c2c1`, for which the growth is 61.9% (inactive).
